SMILES strings stand for the structures. Values joined by “and” are separate entries in the source; they are usually repeats but may differ in a detail not shown here. Equal values may be shown once. Inconclusive results are not listed. Where a call stands in place of a potency, no number is given. Active and inactive are the calls of the source. Calls come from the whole dose curve.

The target of one assay is Acetylcholinesterase (Homo sapiens) (UniProt P22303). Nature of the assay: Acetylcholinesterase (AChE) small molecule antagonists: fluorescence cell-based qHTS assay (AID 1347398). Note: nearly all actives have a fitted effect of over 50% in size. Note: potency is the fitted concentration of half-maximal effect. The note with it: SH-SY5Y cells; Potency: AChE activity; outcome: AChE activity; series mostly up to 115 µM. In a few lines: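 Using neuroblastoma SH-SY5Y cells as the enzyme source, test chemicals are preincubated 30 min at 37 C; AChE-driven acetylthiocholine cleavage is then quantified by thiocholine-dependent Thiolite Green fluorescence after 40 min at room temperature.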
Acetylcholinesterase (Homo sapiens), sequence (P22303 whole entry, looked up): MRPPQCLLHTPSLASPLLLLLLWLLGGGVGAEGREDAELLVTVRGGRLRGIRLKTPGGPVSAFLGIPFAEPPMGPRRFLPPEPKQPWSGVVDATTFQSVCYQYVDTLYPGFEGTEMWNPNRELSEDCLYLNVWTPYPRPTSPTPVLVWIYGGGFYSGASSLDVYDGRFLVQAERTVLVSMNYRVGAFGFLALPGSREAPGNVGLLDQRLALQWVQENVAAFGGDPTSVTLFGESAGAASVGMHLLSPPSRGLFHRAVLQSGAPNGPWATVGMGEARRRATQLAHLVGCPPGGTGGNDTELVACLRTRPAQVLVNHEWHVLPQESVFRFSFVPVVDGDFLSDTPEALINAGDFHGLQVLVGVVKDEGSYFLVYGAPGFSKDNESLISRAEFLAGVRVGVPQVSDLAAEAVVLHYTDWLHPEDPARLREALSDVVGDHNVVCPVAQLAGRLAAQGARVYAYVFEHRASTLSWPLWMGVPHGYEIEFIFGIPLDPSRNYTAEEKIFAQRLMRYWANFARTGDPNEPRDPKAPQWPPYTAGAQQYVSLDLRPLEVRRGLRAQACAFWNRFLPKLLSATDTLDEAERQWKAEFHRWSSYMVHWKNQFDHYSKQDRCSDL
For the compound `CN1CCN(c2c(F)cc3c(=O)c(C(=O)O)cn(CCF)c3c2F)CC1`, the Potency entry is “inactive”.
Take `O=C(O)CC(=O)C(=O)O`: the Potency result is “inactive”.
For `O=C(Nc1ccc(Cl)cc1)Nc1ccc(Cl)c(Cl)c1`, the Potency result is “inactive”.
On to `F[B-](F)(F)F`, for which the Potency result was “inactive”.
Still for that read-out and setting: then `O=C(Nc1ccccc1)OCC(CN1CCCCC1)OC(=O)Nc1ccccc1` (stereo not given), with “inactive”; and `CC(=O)OCc1ccc2c(c1)OCO2`, with “inactive”; and `Nc1ccc(N)c2c1C(=O)c1ccccc1C2=O`, with “inactive”.
`O=[N+]([O-])c1cccc(C(F)(F)F)c1`: the Potency result is “inactive”.
Turning to `CCCCCCCCCCn1cc[n+](CCCCCCCCCC)c1C`, the Potency was 40 µM (active).
On to `C=CC(=O)OCCCCCCCCCC`, for which the Potency entry was “inactive”.
Take `C=CC(=O)OCC(CO)(COC(=O)C=C)COC(=O)C=C`: the Potency entry was “inactive”.
Regarding `CCCCC(CC)COC(=O)/C=C\C(=O)OCC(CC)CCCC` (stereo not given), the Potency result was “inactive”.
As to `CCOCOCC`, the Potency entry is “inactive”.
Take `OC(Cn1cncn1)(Cn1cncn1)c1ccc(F)cc1F`: the Potency result is “inactive”.
Still for that read-out and setting: then `O=Nc1ccc(O)cc1`, with “inactive”; and `CCCCCCCCS`, with “inactive”; and `C[C@H]1[C@H](NC(=O)/C(=N/OC(C)(C)C(=O)O)c2csc(N)n2)C(=O)N1S(=O)(=O)O` (stereo in doubt), with “inactive”.
For the compound `CCCCCCCCSCCO`, the Potency entry was “inactive”.
Still for that read-out and setting: then `CCCCCCCCO`, with “inactive”; and `CCCN(CCC)S(=O)(=O)c1ccc(C(=O)O)cc1`, with “inactive”.
For `C[C@@H]1[C@H](O)[C@@H](C)/C=C/C=C\C=C\C=C\C=C\C=C\C=C\[C@H](O[C@@H]2O[C@H](C)[C@@H](O)[C@H](N)[C@@H]2O)C[C@@H]2O[C@](O)(C[C@@H](O)C[C@@H](O)[C@H](O)CC[C@@H](O)C[C@@H](O)CC(=O)O[C@H]1C)C[C@H](O)[C@H]2C(=O)O` (stereo in doubt), the Potency entry is “inactive”.
As to `O=C(c1ccc(O)cc1)c1ccc(O)cc1O`, the Potency result is “inactive”.
As for `CCCCCCCCCCCCCCCC[N+](C)(C)CC`, the Potency is 63.5 µM (active) and 38.9 µM (active).
Regarding `C[C@]12CC[C@@H]3c4ccc(O)cc4CC[C@H]3[C@@H]1CC[C@@H]2OC(=O)CCC1CCCC1`, the Potency result is “inactive”.
Take `[Cl][Sc]([Cl])[Cl]`: the Potency result was “inactive”.
For the compound `NC(N)=Nc1nc(CSCC/C(N)=N/S(N)(=O)=O)cs1`, the Potency result was “inactive”.
For the compound `CC(C=O)Cc1ccc(C(C)(C)C)cc1` (stereo not given), the Potency entry is “inactive”.
In the case of `N#CCc1ccc(Cl)cc1Cl`, the Potency result was “inactive”.
Take `CCOC(=O)c1ccc(OCCN2C[C@H](O)[C@@H](O)[C@H](O)[C@H]2CO)cc1`: the Potency entry is “inactive”.
Still for that read-out and setting: with `COc1ccc(C2CNC(=O)C2)cc1OC1CCCC1` (stereo not given) the entry was “inactive”; with `Cc1ccc(O)c(-n2nc3ccccc3n2)c1`, “inactive”; with `COc1ccc(Cc2cnc(N)nc2N)cc1OC`, “inactive”.
With `CC(C)CNCC(C)C`, the Potency result is “inactive”.
Same read-out and setting: then `COc1nccnc1NS(=O)(=O)c1ccc(N)cc1`, with “inactive”; and `CCCOCCC`, with “inactive”.
Consider `COC[C@H](c1ccc(C(F)(F)F)cc1)N1CCN(C2(C)CCN(C(=O)c3c(C)ncnc3C)CC2)C[C@H]1C`, for which the Potency entry was “inactive”.
On the same count and under the same terms, then `CC(C)(C)CC(=O)OCC(=O)[C@@]1(O)CC[C@H]2[C@@H]3CCC4=CC(=O)C=C[C@]4(C)[C@H]3[C@@H](O)C[C@@]21C`, with “inactive”.
For the compound `CCCCCOC(=O)COc1cc(N2C(=O)C3=C(CCCC3)C2=O)c(F)cc1Cl`, the Potency entry was “inactive”.
Same read-out and setting: then `CCCCC(CC)COC(=O)c1ccc(O)cc1` (stereo not given), with “inactive”.
On to `C[C@@H]1CC[C@@]2(OC1)O[C@H]1C[C@H]3[C@@H]4CC[C@H]5C[C@@H](O)CC[C@]5(C)[C@H]4CC(=O)[C@]3(C)[C@H]1[C@@H]2C`, for which the activity change, negative = inhibition is -1.2% [at 10.5 µM] (inactive).

A further assay has the same target. Description: Acetylcholinesterase (AChE) small molecule antagonists: enzyme-based qHTS assay with human liver microsomes (AID 1347399). Note: nearly all actives have a fitted effect of over 60% in size. The note with it: Potency: qHTS inhibition; outcome: qHTS inhibition; series mostly up to 115 µM. In a few lines: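 Recombinant human AChE (50 mU/mL in the enzyme mix) and human liver microsomes (0.25 mg/mL final) were preincubated with compound and NADPH (0.25 mg/mL final) for 30 min at 37 C. Acetylthiocholine/DTNB was then added; thiocholine was read colorimetrically after 10 min at room temperature.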
On the technique in general: In qHTS, concentration-response curves come from the screen itself.
With `CN1CCN(c2c(F)cc3c(=O)c(C(=O)O)cn(CCF)c3c2F)CC1`, the Potency result was “inactive”.
The same measure, in the same setting: with `O=C(O)CC(=O)C(=O)O` the entry was “inactive”.
Take `O=C(Nc1ccc(Cl)cc1)Nc1ccc(Cl)c(Cl)c1`: the Potency result is “inactive”.
In the case of `F[B-](F)(F)F`, the Potency result is “inactive”.
For `O=C(Nc1ccccc1)OCC(CN1CCCCC1)OC(=O)Nc1ccccc1` (stereo not given), the Potency result was “inactive”.
As for `CC(=O)OCc1ccc2c(c1)OCO2`, the Potency entry was “inactive”.
`Nc1ccc(N)c2c1C(=O)c1ccccc1C2=O`: the Potency entry is “inactive”.
On the same count and under the same terms, with `O=[N+]([O-])c1cccc(C(F)(F)F)c1` the entry was “inactive”; with `CCCCCCCCCCn1cc[n+](CCCCCCCCCC)c1C`, “inactive”; with `C=CC(=O)OCCCCCCCCCC`, “inactive”.
Turning to `C=CC(=O)OCC(CO)(COC(=O)C=C)COC(=O)C=C`, the Potency entry is “inactive”.
As to `CCCCC(CC)COC(=O)/C=C\C(=O)OCC(CC)CCCC` (stereo not given), the Potency result is “inactive”.
As to `CCOCOCC`, the Potency entry is “inactive”.
As for `OC(Cn1cncn1)(Cn1cncn1)c1ccc(F)cc1F`, the Potency entry is “inactive”.
The same measure, in the same setting: then `O=Nc1ccc(O)cc1`, with “inactive”; and `CCCCCCCCS`, with “inactive”.
For the compound `C[C@H]1[C@H](NC(=O)/C(=N/OC(C)(C)C(=O)O)c2csc(N)n2)C(=O)N1S(=O)(=O)O` (stereo in doubt), the Potency result was “inactive”.
For `CCCCCCCCSCCO`, the Potency result is “inactive”.
On the same count and under the same terms, then `CCCCCCCCO`, with “inactive”; and `CCCN(CCC)S(=O)(=O)c1ccc(C(=O)O)cc1`, with “inactive”; and `C[C@@H]1[C@H](O)[C@@H](C)/C=C/C=C\C=C\C=C\C=C\C=C\C=C\[C@H](O[C@@H]2O[C@H](C)[C@@H](O)[C@H](N)[C@@H]2O)C[C@@H]2O[C@](O)(C[C@@H](O)C[C@@H](O)[C@H](O)CC[C@@H](O)C[C@@H](O)CC(=O)O[C@H]1C)C[C@H](O)[C@H]2C(=O)O` (stereo in doubt), with “inactive”.
Still for that read-out and setting: with `O=C(c1ccc(O)cc1)c1ccc(O)cc1O` the entry was “inactive”; with `CCCCCCCCCCCCCCCC[N+](C)(C)CC`, “inactive”.
Same read-out and setting: then `C[C@]12CC[C@@H]3c4ccc(O)cc4CC[C@H]3[C@@H]1CC[C@@H]2OC(=O)CCC1CCCC1`, with “inactive”; and `[Cl][Sc]([Cl])[Cl]`, with “inactive”; and `NC(N)=Nc1nc(CSCC/C(N)=N/S(N)(=O)=O)cs1`, with “inactive”.
Take `CC(C=O)Cc1ccc(C(C)(C)C)cc1` (stereo not given): the Potency result is “inactive”.
On the same count and under the same terms, then `N#CCc1ccc(Cl)cc1Cl`, with “inactive”.
For `CCOC(=O)c1ccc(OCCN2C[C@H](O)[C@@H](O)[C@H](O)[C@H]2CO)cc1`, the Potency result was “inactive”.
As for `COc1ccc(C2CNC(=O)C2)cc1OC1CCCC1` (stereo not given), the Potency result is “inactive”.
On the same count and under the same terms, with `Cc1ccc(O)c(-n2nc3ccccc3n2)c1` the entry was “inactive”.
Take `COc1ccc(Cc2cnc(N)nc2N)cc1OC`: the Potency result is “inactive”.
On to `CC(C)CNCC(C)C`, for which the Potency result is “inactive”.
For `COc1nccnc1NS(=O)(=O)c1ccc(N)cc1`, the Potency entry is “inactive”.
`CCCOCCC`: the Potency result is “inactive”.
In the case of `COC[C@H](c1ccc(C(F)(F)F)cc1)N1CCN(C2(C)CCN(C(=O)c3c(C)ncnc3C)CC2)C[C@H]1C`, the Potency result was “inactive”.
`CC(C)(C)CC(=O)OCC(=O)[C@@]1(O)CC[C@H]2[C@@H]3CCC4=CC(=O)C=C[C@]4(C)[C@H]3[C@@H](O)C[C@@]21C`: the Potency result was “inactive”.
On to `CCCCCOC(=O)COc1cc(N2C(=O)C3=C(CCCC3)C2=O)c(F)cc1Cl`, for which the Potency entry was “inactive”.
In the case of `CCCCC(CC)COC(=O)c1ccc(O)cc1` (stereo not given), the Potency result was “inactive”.
`C[C@@H]1CC[C@@]2(OC1)O[C@H]1C[C@H]3[C@@H]4CC[C@H]5C[C@@H](O)CC[C@]5(C)[C@H]4CC(=O)[C@]3(C)[C@H]1[C@@H]2C`: the activity change, negative = inhibition was -3.36% [at 10.5 µM] (inactive).

(Values after PubChem BioAssay (Tox21).)
